Laboratory results reported in PubChem BioAssay (NCI).
This is part of a sample that, as a whole, favours compounds with a hit. Of some 83,000 tested, about 20% had one in any assay.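 Activity criterion: percent growth below 10, measured after cells in 96-well plates were exposed to a single compound concentration for 48 hours.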 The source made the active and inactive calls.

Test system: SNB-19 CNS
Assay: NCI-60 one-dose screen, 48 h (100 = growth as untreated, 0 = no growth, -100 = all killed)
Details: 10 µM unless noted
Experimental: Growth inhibition of the SNB-19 human tumor cell line is measured as a screen for anti-cancer activity. Cells are grown in 96 well plates and exposed to the test compound for 48 hours. Compounds are tested at a single concentration, which is 10^-5 M for most compounds. The reported endpoint is percent growth (GI% or GIPRCNT), where numbers from 0 - 100% represent growth inhibition, and numbers from -100% - 0 represent cell death. For example, a value of 40 represents 60% growth inhibition. A value of 0 means no net growth occurred over the course of the experiment. A value of -40 indicates 40% of cells at the beginning of the experiment died by the end of the experiment. A value of -100 means all cells are dead at the end of the experiment.
NCI-60 Human Tumor Cell Lines Screen was performed using the standard one-dose NCI protocol, which is described in more detail at https://dtp.cancer.gov/discovery_development/nci-60/default.htm.
Compounds with GIPRCNT values below 10 were considered active. Activity score was based on GIPRCNT using the following formula: […]
Score is 0 for GIPRCNT values of 100 or above, 50 for GIPRCNT values of 0, and 100 for GIPRCNT values of -100.

| Structure (SMILES) | growth |
| --- | --- |
| CC1=CC(=NC(=O)CBr)C=C/C1=N\S(=O)(=O)c1ccccc1 | 98.2% (inactive) |
| O=C(OC12CC3CC(CC(C3)C1)C2)c1ccc(NCc2cc(O)ccc2O)cc1 | 5.17% (active) |
| C=C(C(N)=O)C(N)C(=O)O (stereo not given) | 111% (inactive) |
| CCCCCCCCCCCCN1C(C)=CS/C1=C\C=C\c1scc(C)[n+]1CCCCCCCCCCCC | 40.2% (inactive) |
| Cc1ccccc1N=C(N)Nc1ccccc1C (tested in a mixture with another compound) | 89.1% (inactive) |
| CN1CCC(c2ccccc2)(c2ccccc2)C(=O)C1 | 90.7% (inactive) |
| CC1C(c2ccccc2)OCCN1C(=S)Nc1ccc(S(=O)(=O)N2CCCCC2)cc1 (stereo not given) | 102% (inactive) |
| O=[N+]([O-])C=C(c1ccccc1)c1ccccc1 | 85.5% (inactive) |
| CCCCCCCCCCCCCCCC[N+]1(C)CCCC1c1cccnc1 (stereo not given) | 29.1% (inactive) |
| O=C1C=CC(O)=CC1=P(c1ccccc1)(c1ccccc1)c1ccccc1 | 94.9% (inactive) |
| CC(=O)C1Cc2ccccc2C1=O (stereo not given) | 98% (inactive) |
| CCCCCCCCCCCC[n+]1ccccc1 (tested in a mixture with another compound) | -10.2% (active) |
| CCCCCCCCCCCC[N+]1(CCCCCCCCCCCC)CCCC(C)C1 (stereo not given) | -96.5% (active) |
| O=C(CCl)N1c2ccccc2Sc2c1ccc1ccccc21 | 88.9% (inactive) |
| CN(C)CCN(C)CC(C)(C)C(=O)/C=C/c1ccc(Cl)c(Cl)c1 | -98.6% [100 µM] (active) |
| O=[N+]([O-])c1ccc(Oc2ccccc2Cl)c([N+](=O)[O-])c1 | 95.7% (inactive) |
| CCOC(=O)c1cc(CC)sc1NC(=O)CC(C)=O | 29.8% (inactive) |
| c1csc(-c2[nH]nc3c2CCc2ccccc2-3)c1 | 70.3% (inactive) |
| CC1(C)CCCC2=C1C(=O)N(SC(Cl)(Cl)Cl)C2=O | 91.2% (inactive) |
| NNc1ccc(Cl)cc1Cl | 92.5% (inactive) |

| Structure (SMILES) | growth |
| --- | --- |
| N=C(N)Sc1cccc[n+]1[O-] | 59% (inactive) |
| O=C(Nc1cccc(C(F)(F)F)c1)Oc1ccc(Cl)c2cccnc12 | 46.1% (inactive) |
| O=C(O)c1ccc2c(c1)C(=O)c1ccccc1C2=O | 104% (inactive) |
| Cc1onc(-c2ccccc2)c1C(=O)N/N=C/c1cc(Cl)cc(Cl)c1O | 43.8% (inactive) |
| CCc1cnc2ccccc2c1/C=C/c1ccc(N(C)C)cc1 | 41.1% (inactive) |
| COc1c(C)c2c(c(O)c1C/C=C(\C)CCC(=O)O)C(=O)OC2 | 42.3% (inactive) |
| NCCCN(CCCN)CCCNCc1c2ccccc2c(CNCCCN(CCCN)CCCN)c2ccccc12 | 106% (inactive) |
| O=C1C(=O)c2cccnc2-c2ncccc21 | 0.441% (active) |
| O=C1C=CC(=O)N1c1ccccc1 | 106% (inactive) |
| C/C(=N\NC(=S)N1CC2CCC(CC2)C1)c1ccccn1 | 11.7% (inactive) |
| COc1cc(-c2ccc(-[n+]3nc(-c4ccc([N+](=O)[O-])cc4)nn3-c3ccc([N+](=O)[O-])cc3)c(OC)c2)ccc1-[n+]1nc(-c2ccc([N+](=O)[O-])cc2)nn1-c1ccc([N+](=O)[O-])cc1 | 40.8% (inactive) |
| OC(c1cc2ccc(C(F)(F)F)cc2c2cc(C(F)(F)F)ccc12)C1CCCCN1 (stereo not given) | -80.6% (active) |
| O=[N+]([O-])c1cc(-c2ccccc2)c(O)c([N+](=O)[O-])c1 | 68.2% (inactive) |
| CCCCCCCCc1cc(Cl)c(O)c(Cl)c1 | 93.2% (inactive) |
| OC(CSc1ccccc1)CN1CCN(c2ccc(Cl)cc2)CC1 (stereo not given) | 94.7% (inactive) |
| C/C(=N/NC(N)=S)c1ccc(C)cc1 | 104% (inactive) |
| O=C1C=Cc2ccccc2/C1=C/c1nc(-c2ccccc2)oc1O | 102% (inactive) |
| CCCCCCCCCCCCCCCCCC[S+](C)CC (stereo not given) | 8.74% (active) |
| OC(c1cc(C23CC4CC(CC(C4)C2)C3)nc2c(Cl)cc(Cl)cc12)C1CCCCN1 (stereo not given) | -58.4% (active) |
| COc1ccc2nc3cc([N+](=O)[O-])ccc3c(NNc3ccccc3)c2c1 | 73% (inactive) |
